Bioassay records: PubChem BioAssay, National Center for Advancing Translational Sciences (NCATS)
Only some compounds are listed: those with a hit (about 21% of all), similar ones and a draw of the others.
ELG1 repair inh – blocks ELG1-dependent DNA repair in HEK293T cells; HEK293T ELG1-luciferase reporter, luminescence, 16 h; DNA damage induced by 5-fluorouridine; 2.3% of 330,000 active; AID 504467; Potency, µM (top dose mostly 46.1 µM), most hits filed as inhibitors; also: nearly all actives have a fitted effect of over 55% in size
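Quantitative HTS, concentration-response format. 2,000 cells/well co-treated with 5-fluorouridine and compound, 16 hr in 5% CO2 at 37 °C; ONE-Glo luminescence read after 30 min.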
RORg inh – blocks mouse ROR gamma transcriptional activity. Drosophila S2 Gal4-RORgamma UAS-luciferase reporter, 20 h. 5.4% of 310,000 active. P51450. AID 2551. Potency, µM (doses to about 53.6 µM), usual class: inhibitors; also: nearly all actives have a fitted effect of over 60% in size
Target sequence (P51450 whole entry, looked up, the tested form may be a part): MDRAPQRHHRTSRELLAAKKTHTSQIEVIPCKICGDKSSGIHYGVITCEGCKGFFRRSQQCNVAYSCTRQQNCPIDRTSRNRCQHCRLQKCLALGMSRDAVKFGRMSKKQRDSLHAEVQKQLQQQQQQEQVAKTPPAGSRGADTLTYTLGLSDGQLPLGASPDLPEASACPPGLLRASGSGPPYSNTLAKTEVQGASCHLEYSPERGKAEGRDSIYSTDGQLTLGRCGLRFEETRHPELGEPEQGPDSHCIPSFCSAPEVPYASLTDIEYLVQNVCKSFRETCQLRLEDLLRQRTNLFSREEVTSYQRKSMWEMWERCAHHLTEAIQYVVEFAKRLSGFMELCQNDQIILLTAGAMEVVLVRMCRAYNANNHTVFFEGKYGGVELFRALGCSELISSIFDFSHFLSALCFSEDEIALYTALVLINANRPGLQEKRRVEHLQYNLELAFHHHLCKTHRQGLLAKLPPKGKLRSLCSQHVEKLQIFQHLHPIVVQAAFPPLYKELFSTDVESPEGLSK
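Luciferase reporter read in Schneider cells carrying Gal4-RORγ (mouse) and UAS-Photinus luciferase; cells given compound 1 h before 700 uM copper sulfate induction, then incubated 20 h at ambient temperature.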
TDP1 cell CPT – DT40-hTDP1 cell growth loss with CPT | 12% of 420,000 active | Potency, µM (highest dose often 46.2 µM), usual class: inhibitors | chicken DT40 Tdp1-/-;hTDP1 cells + 20 nM CPT, ATP luminescence, 48 h; also: nearly all actives have a fitted effect of over 55% in size
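Cell growth measured by CellTiter-Glo luminescence after a minimum 48 h, 37 C compound exposure with 20 nM CPT in Tdp1-knockout DT40 cells stably expressing hTDP1, seeded 400/well; qHTS titration format.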
IL-1B inflam inh – inflammasome signaling inhibition, IL-1 beta readout; activity change, % at 57.5 µM; THP-1 LPS/ATP IL-1B secretion, AlphaLISA, 16 h; hits give low values; 4.7% of 360,000 active; in the data active = activity change below about -50%; inconclusive = mostly about -30% to -49%
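THP-1 cells pretreated 1 hr with compounds (up to 57.5 uM final), then stimulated with LPS (250 ng/mL final) plus ATP (1.25 mM final); secreted IL-1B measured by AlphaLISA after 16 hr, decreased signal indicating inhibition.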
VP16 counter – Gal4-VP16 reporter inhibition counter-screen; Drosophila S2 Gal4-VP16 UAS-luciferase, luminescence, 20 h; Potency, µM (titrated, usually from 53.6 µM), actives largely listed as inhibitors; 3.5% of 310,000 active; AID 2546;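 also: Gal4-VP16 expression switched on by copper sulfate through the metallothionein promoter; nearly all actives have a fitted effect of over 50% in size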
DT40 TDP1 no CPT – qHTS for Inhibitors of human tyrosyl-DNA phosphodiesterase 1 (TDP1): qHTS in cells in absence of CPT. Potency, µM (doses to about 46.2 µM), actives largely listed as inhibitors. DT40 Tdp1-/- hTDP1 cells, no CPT, ATP luminescence, 48 h. 15% of 420,000 active; also: nearly all actives have a fitted effect of over 55% in size
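Growth kinetics read by CellTiter-Glo luminescence after ≥48 hr at 37 °C. Cells: DT40 Tdp1-/- stably carrying human TDP1, 400 per well, compound exposure in the absence of CPT (DMSO vehicle).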
A number is an active result; – = inactive; ? = inconclusive; · = no result given; [ ] = another dose, or the depositor's remark. Unless noted, calls follow the shape of the dose curve; as a rule, active = well fitted curve in the direction sought with a large enough effect; inconclusive = small, poorly fitted or top-dose-only effect, or another doubt; inactive = no such curve, though single readings can be large; an effect the other way counts as inactive or inconclusive.

SMILES | ELG1 repair inh | RORg inh | TDP1 cell CPT | IL-1B inflam inh | VP16 counter | DT40 TDP1 no CPT
CC(C)C[C@H](NC(=O)c1nc[nH]c1C(=O)NCc1ccc(CNC(=O)OC(C)(C)C)cc1)C(=O)OC(C)(C)C | ? | 13µM | 26µM | – | ? | 16µM
Cc1ccc(C(=O)N2CCN(c3ccccn3)CC2)cc1 | – | – | – | – | – | –
C/C(=N\N=C1\NC(=O)CS1)c1cccs1 | – | ? | – | – | – | –
COc1ccc(CCN2C(=O)C3C4CCC(C4=C(C)C)C3C2=O)cc1OC (configuration not stated) | – | – | ? | – | ? | 8.2µM
Cc1nnc(NC(=O)c2sc3nc(-c4cccs4)cc(C(F)(F)F)c3c2N)s1 | ? | 4µM | ? | – | ? | ?
CCC(C)C(NC(=O)C1CCC(C)CC1)C(=O)Nc1ccc(OC)cc1 (configuration not stated) | – | – | ? | – | – | –
COc1ccc(CNC(=O)C2CCCN2S(=O)(=O)c2ccccc2)cc1 (configuration not stated) | – | – | ? | – | – | ?
COC(=O)c1ccc(NC(=S)NC2CCCCC2C)cc1 (configuration not stated) | – | 7.94µM | 23.1µM | – | 3.55µM | 25.9µM
CS(=O)(=O)N(CC(=O)NCc1ccccc1Cl)C1CCCCC1 | – | ? | – | – | – | ?
Cc1ccccc1C(=O)Nc1nnc(-c2ccc(F)cc2)o1 | – | 1.3µM | 6.5µM | – | 0.45µM | 5.8µM
C/C(=N\NC(=O)CN1CCCCC1)c1ccccc1O | ? | 3.5µM | ? | – | 16µM | ?
O=C(NC1CCCCCC1)C1CCN(C(=O)c2ccc(Br)cc2)CC1 | – | – | 20.6µM | – | – | 14.6µM
CCN(CC)C(=O)c1ccc2c(c1)N(Cc1ccccc1F)C(=O)c1ccccc1S2=O (configuration not stated) | · | · | – | · | · | –
Cc1ccc(C)n1-c1ccc(C(=O)NC2CCN(Cc3ccccc3)CC2)cc1 | ? | – | ? | -59 | – | 21µM
Cc1ccc(C2c3[nH]c4ccccc4c3C[C@H]3C(=O)N(c4ccccc4C(=O)NCCCN4CCOCC4)C(=O)N23)cc1 (some centres not stated) | ? | – | 12µM | – | ? | ?
COc1ccc(COC(=O)C2=C(C)NC(=O)NC2c2ccccc2)cc1 (configuration not stated) | ? | ? | – | – | – | –
Nc1nn(-c2ccccc2)c(N)c1N=Nc1ccccc1F | ? | – | 9.2µM | -54 | – | 13µM
C[C@@H]1CN([C@@H](C)CO)S(=O)(=O)c2ccc(Br)cc2O[C@H]1CN(C)C(=O)C1CCOCC1 | · | · | – | – | · | –
CC(=O)N1CCc2cc(S(=O)(=O)NCCN3CCC(C)CC3)ccc21 | – | – | – | – | – | –
O=C1C(Cl)=C(Nc2ccc(O)cc2)C(=O)c2ccccc21 | ? | ? | 20.6µM | -104.7 | ? | ?
Cc1ccc(Sc2cc(C(=O)NCCCN(C)C)c3ccccc3n2)cc1 | – | – | – | -69 | – | ?
CCn1c(SCC(=O)Nc2cc(C)on2)nc2c(c1=O)SC(C)C2 (configuration not stated) | – | –[0.365 µM] | – | – | · | ?
CS(=O)(=O)c1ccc(C(=O)NNC(=O)c2cc(-c3ccccc3)n[nH]2)cc1 | – | · | – | – | · | –
Cc1ccc(S(=O)(=O)NCC(c2ccco2)N2CCc3ccccc32)cc1 (configuration not stated) | – | · | ? | ? | · | ?
COc1cccc(CNC(=O)c2nn(-c3ccccc3Cl)nc2CO)c1 | · | · | ? | · | · | –
CCOC(=O)/C(=N\Nc1cccc(Cl)c1)Sc1nnc(-c2ccc(OC)cc2)n1C | – | 3.5µM | – | – | 11µM | –
COc1ccc(-c2cc(-c3ccc(OC)c(OC)c3)n[nH]2)c(O)c1 | ? | 4µM | 26µM | – | ? | 21µM
